Here are results for 25 compounds from ChEMBL document CHEMBL4296183, “CO-ADD screening of NIH NCI Natural Product Set III” (2020).

For part of these data: Potency and affinity values are given separately.

For one assay, the system named is Staphylococcus aureus. The assay can be described thus: Antibacterial activity against Staphylococcus aureus MRSA ATCC 43300 (CO-ADD:GP_020); MIC in CAMBH media using NBS plates, by Resazurin F(560/590). Format: functional. As to conditions: Concentration 20 uM, ASSAY_TEST Inhibition of Bacterial Growth, detection method Resazurin, Fluorescence (ex560/em590), MEDIA CAMHB, plate type 384well, CORNING #3640, time 18 hr. (Alamar Blue is a resazurin reagent that responds to reducing activity.)

A further assay relates to Acinetobacter baumannii. Kind of assay: Antibacterial activity against Acinetobacter baumannii ATCC 19606 (CO-ADD:GN_034); MIC in CAMBH media using NBS plates, by Resazurin F(560/590). The settings on record: Concentration 20 uM, ASSAY_TEST Inhibition of Bacterial Growth, detection method Resazurin, Fluorescence (ex560/em590), MEDIA CAMHB, plate type 384well, CORNING #3640, time 18 hr. Format: functional.

For a further assay, the system named is Escherichia coli. The assay can be described thus: Antibacterial activity against Escherichia coli ATCC 25922 (CO-ADD:GN_001); MIC in CAMBH media using NBS plates, by Resazurin F(560/590). In kind it is functional. As to conditions: Concentration 20 uM, ASSAY_TEST Inhibition of Bacterial Growth, detection method Resazurin, Fluorescence (ex560/em590), MEDIA CAMHB, plate type 384well, CORNING #3640, time 18 hr.

The subject of another assay is Klebsiella pneumoniae. As to conditions: Concentration 20 uM; ASSAY_TEST Inhibition of Bacterial Growth; detection method Absorption (OD600); MEDIA CAMHB; plate type 384well; NBS; CORNING #3640; time 18 hr.
The test system of a further assay is Candida albicans. As to conditions: 20 µM.
The next assay relates to Cryptococcus neoformans. As to conditions: Concentration 20 uM; ASSAY_TEST Inhibition of Fungal Growth; detection method Resazurin; Absorption (OD600-OD570); plate type 384well; NBS; CORNING #3640.

On to `CC1CC(O)C2C3(C)CCCC2(COC3=O)C12CCC1(CCOC1=O)O2` (stereo not given), for which the Inhibition – broadly, the change of the read-out against control, counted positive when it falls – in the assay on Staphylococcus aureus is 0.12%; with Acinetobacter baumannii, -5.16%; with Escherichia coli, 2.41%; in the assay on Klebsiella pneumoniae, 8.95%; with Candida albicans, -0.89%; in the assay with Cryptococcus neoformans, -8.53%.
With `COC(=O)C1C2CC3c4[nH]c5cc(OC)ccc5c4CCN3CC2CC(OC(=O)CCc2cc(OC)c(OC)c(OC)c2)C1OC` (stereo not given), the Inhibition was 8.41% with Staphylococcus aureus; -10.91% in the assay with Acinetobacter baumannii; 1.29% with Escherichia coli; -7.51% in the assay on Klebsiella pneumoniae; -0.42% in the assay on Candida albicans; -8.83% with Cryptococcus neoformans.
Regarding `CC(C)CC1NC(=O)C(C(C)C)NC(=O)CC(C)COC(=O)C(CC(C)C)N(C)C(=O)C(C(C)C)NC(=O)C(C(C)C)OC1=O` (stereo not given), the Inhibition in the assay on Staphylococcus aureus was -2.11%; in the assay on Acinetobacter baumannii it was 3.02%; in the assay on Escherichia coli it was 6.85%; with Klebsiella pneumoniae, 6.52%; in the assay on Candida albicans, -1.26%; with Cryptococcus neoformans it was -9.65%.
As to `O=C(O)CCCCCCC[C@@H](O)[C@@H](O)CCCCCCO`, the Inhibition is 20.06% with Staphylococcus aureus; -9.87% in the assay on Acinetobacter baumannii; 9.65% in the assay on Escherichia coli; 0.28% in the assay on Klebsiella pneumoniae; 1.24% in the assay with Candida albicans; -6.7% in the assay with Cryptococcus neoformans.
On to `CC(=O)C1CCCC(=O)/C=C/C(=O)O1` (stereo not given), for which the Inhibition with Staphylococcus aureus was -2.82%; with Acinetobacter baumannii, -9.57%; in the assay on Escherichia coli it was -0.06%; in the assay with Klebsiella pneumoniae, -0.08%; in the assay with Candida albicans, 6.81%; in the assay on Cryptococcus neoformans it was -5.33%.
As to `CC1(C)CC23C4COC(=O)C2CCC1C3CC4=O` (stereo not given), the Inhibition in the assay on Staphylococcus aureus was 5.56%; with Acinetobacter baumannii, -5.6%; in the assay with Escherichia coli it was -0.76%; in the assay with Klebsiella pneumoniae it was -5.19%; in the assay on Candida albicans it was 0.59%; in the assay with Cryptococcus neoformans, -8.62%.
`COC(=O)[C@@H]1[C@H]2C[C@@H]3c4[nH]c5ccccc5c4CCN3C[C@@H]2CC[C@@H]1O`: the Inhibition with Staphylococcus aureus was 20.93%; with Acinetobacter baumannii, -4.53%; in the assay on Escherichia coli it was 11.73%; with Klebsiella pneumoniae, -5.72%; in the assay with Candida albicans it was -3.73%; in the assay on Cryptococcus neoformans, -8.25%.
Take `COc1ccc2c(c1OC)C(=O)O[C@@H]2[C@H]1c2c(cc3c(c2OC)OCO3)CCN1C` [NOSCAPINE]: the Inhibition in the assay with Staphylococcus aureus was 1.91%; in the assay with Acinetobacter baumannii it was -5.12%; in the assay with Escherichia coli it was 1.19%; in the assay on Klebsiella pneumoniae, -0.26%; in the assay on Candida albicans it was -0.41%; in the assay on Cryptococcus neoformans, -6.69%.
As to `COc1cc(/C=C/C(=O)CC(=O)/C=C/c2ccc(O)c(OC)c2)ccc1O` [CURCUMIN], the Inhibition with Staphylococcus aureus is 13.57%; in the assay on Acinetobacter baumannii, -16.03%; with Escherichia coli, 0.88%; in the assay on Klebsiella pneumoniae, 14.8%; in the assay with Candida albicans, -4.9%; with Cryptococcus neoformans it was -10.45%.
On to `COc1cc2c3c(c4ccc(OC)c(OC)c4c2cc1OC)CN1CCC[C@@H]1C3` [TYLOCREBRINE], for which the Inhibition with Staphylococcus aureus is 23.41%; in the assay on Acinetobacter baumannii, -4.59%; in the assay on Escherichia coli, 1.54%; in the assay with Klebsiella pneumoniae, 13.12%; in the assay on Candida albicans, -1.43%; in the assay on Cryptococcus neoformans, -6.05%.
Consider `CC(C)=CCc1c2c(c3occ(-c4ccc(O)c(O)c4)c(=O)c3c1O)C=CC(C)(C)O2` [POMIFERIN], for which the Inhibition in the assay on Staphylococcus aureus was 6.8%; in the assay on Acinetobacter baumannii, 23.27%; in the assay with Escherichia coli it was 0.91%; in the assay on Klebsiella pneumoniae, 26.31%; with Candida albicans, -6.81%; in the assay with Cryptococcus neoformans it was -8.85%.
On to `C=C1C(=O)OC2CC(C)C3(O)CCC(=O)C3(C)CC12` (stereo not given), for which the Inhibition is 18.37% in the assay with Staphylococcus aureus; -10.29% in the assay on Acinetobacter baumannii; 9.08% in the assay with Escherichia coli; 2.56% in the assay on Klebsiella pneumoniae; 2.8% with Candida albicans; -16.95% in the assay with Cryptococcus neoformans.
For `CC(=O)CCCCn1c(=O)c2c(ncn2C)n(C)c1=O` [PENTOXIFYLLINE], the Inhibition in the assay on Staphylococcus aureus was 0.21%; in the assay with Acinetobacter baumannii, 0.79%; with Escherichia coli, 9.18%; in the assay on Klebsiella pneumoniae, -2.03%; with Candida albicans, 4.24%; with Cryptococcus neoformans, -13.02%.
For `COc1cc(C)c2c(c1C=O)Oc1c(c(C)c(O)c3c1C(O)OC3=O)OC2=O` (stereo not given) [STICTIC ACID], the Inhibition was 1.81% with Staphylococcus aureus; -4.46% in the assay on Acinetobacter baumannii; 10.36% in the assay with Escherichia coli; -0.81% with Klebsiella pneumoniae; -4.28% in the assay with Candida albicans; -12.08% in the assay on Cryptococcus neoformans.
For the compound `COc1c2occc2cc2ccc(=O)oc12` [METHOXSALEN], the Inhibition in the assay with Staphylococcus aureus was 3.08%; in the assay on Acinetobacter baumannii it was -6.09%; in the assay on Escherichia coli it was 2.12%; with Klebsiella pneumoniae, 4.76%; with Candida albicans, -3.39%; with Cryptococcus neoformans it was -9.6%.
Regarding `CC1=C2[C@H]3OC(=O)[C@@H](C)[C@@H]3CC[C@@]2(C)C=C/C1=N\O`, the Inhibition in the assay with Staphylococcus aureus is 19.54%; with Acinetobacter baumannii, -5.16%; in the assay on Escherichia coli it was 3.05%; in the assay with Klebsiella pneumoniae it was 6.63%; with Candida albicans, -0.24%; in the assay on Cryptococcus neoformans it was -9.56%.
Consider `C/C=C/c1cc2c(c(=O)o1)C(=O)[C@@H](O)[C@H](C)O2`, for which the Inhibition with Staphylococcus aureus is -0.66%; in the assay on Acinetobacter baumannii it was -9.6%; in the assay on Escherichia coli it was 14.21%; in the assay on Klebsiella pneumoniae it was -6.98%; with Candida albicans it was 1.1%; in the assay on Cryptococcus neoformans, -12.06%.
With `COc1c(O)cc2oc3cc(O)c(CC=C(C)C)c(O)c3c(=O)c2c1CC=C(C)C` [MANGOSTIN], the Inhibition is -10.76% in the assay with Staphylococcus aureus; -19.44% with Acinetobacter baumannii; -3.06% with Escherichia coli; -4.57% with Klebsiella pneumoniae; -6.96% in the assay with Candida albicans; -8.44% in the assay with Cryptococcus neoformans.
Regarding `COc1cc2c(c(OC)c1OC)-c1ccc(OC)c(=O)cc1[C@@H](NC(C)=O)CC2` [COLCHICINE], the Inhibition in the assay with Staphylococcus aureus was -2.4%; in the assay with Acinetobacter baumannii it was -6.56%; in the assay on Escherichia coli, 3.55%; in the assay on Klebsiella pneumoniae it was 3.13%; in the assay with Candida albicans it was -0.28%; with Cryptococcus neoformans it was -9.86%.
For the compound `COc1c2occc2c(OC)c2c(=O)cc(C)oc12` [KHELLIN], the Inhibition was 20.27% in the assay with Staphylococcus aureus; -0.82% in the assay on Acinetobacter baumannii; 5.11% with Escherichia coli; 15.74% in the assay with Klebsiella pneumoniae; -0.57% in the assay with Candida albicans; -6.58% in the assay with Cryptococcus neoformans.
`CC(C)c1ccc2c(c1)CC[C@H]1[C@](C)(C(=O)O)CCC[C@]21C` [DEHYDROABIETIC ACID]: the Inhibition with Staphylococcus aureus was 11.51%; with Acinetobacter baumannii, -10.79%; in the assay on Escherichia coli it was 7.61%; in the assay on Klebsiella pneumoniae it was -3.77%; in the assay with Candida albicans it was 14%; in the assay with Cryptococcus neoformans it was -14.06%.
As for `C=C1C(=O)OC2CC1C(O)C/C(C)=C/CC/C(C)=C/C(O)CC2C` (stereo not given), the Inhibition in the assay with Staphylococcus aureus is 8.79%; with Acinetobacter baumannii it was -8.51%; with Escherichia coli it was 8%; in the assay on Klebsiella pneumoniae, 4.77%; with Candida albicans, 2.83%; in the assay with Cryptococcus neoformans it was -14.61%.
On to `Cc1cc2nc3[nH]c(=O)[nH]c(=O)c3nc2cc1C` [LUMICHROME], for which the Inhibition in the assay with Staphylococcus aureus was 0.69%; with Acinetobacter baumannii, -0.84%; in the assay on Escherichia coli, 3.58%; in the assay on Klebsiella pneumoniae it was 12.48%; in the assay on Candida albicans, 0.84%; in the assay on Cryptococcus neoformans, -5.45%.
Take `C=C1C(=O)OC2CC3(C)CCCC(C)C3=CC12` (stereo not given): the Inhibition in the assay with Staphylococcus aureus is 9.16%; in the assay on Acinetobacter baumannii it was -5.59%; with Escherichia coli, -1.07%; in the assay with Klebsiella pneumoniae it was 10.15%; in the assay on Candida albicans, 0.7%; with Cryptococcus neoformans it was -3.97%.
On to `COc1c2c(cc3c1[C@@H]1Oc4c(ccc(O)c4CC=C(C)C)[C@@H]1CO3)OC(C)(C)C=C2`, for which the Inhibition in the assay with Staphylococcus aureus was -1.33%; in the assay on Acinetobacter baumannii, -12.04%; in the assay on Escherichia coli, 1.21%; in the assay with Klebsiella pneumoniae, -0.46%; with Candida albicans, 5.57%; with Cryptococcus neoformans, -11.6%.
